# Tests used:
# Assay in all cases: DAPPL (digital affinity profiling via proximity ligation, sequencing); 10 mM Tris-HCl pH 7.5, 50 mM NaCl, 1 mM DTT, 4% glycerol, room temperature, 30 min; GST-TFs on glutathione beads, 16-mer random dsDNA library, 0.1% formaldehyde crosslink after washing; high values mean tight binding
# Settings in all cases: protein: recombinant; tags: N-terminal GST; dsDNA, one strand shown
# [1] = biological target: T1, FLI1 (Homo sapiens, UniProt Q01543 1-452)
# T1 sequence: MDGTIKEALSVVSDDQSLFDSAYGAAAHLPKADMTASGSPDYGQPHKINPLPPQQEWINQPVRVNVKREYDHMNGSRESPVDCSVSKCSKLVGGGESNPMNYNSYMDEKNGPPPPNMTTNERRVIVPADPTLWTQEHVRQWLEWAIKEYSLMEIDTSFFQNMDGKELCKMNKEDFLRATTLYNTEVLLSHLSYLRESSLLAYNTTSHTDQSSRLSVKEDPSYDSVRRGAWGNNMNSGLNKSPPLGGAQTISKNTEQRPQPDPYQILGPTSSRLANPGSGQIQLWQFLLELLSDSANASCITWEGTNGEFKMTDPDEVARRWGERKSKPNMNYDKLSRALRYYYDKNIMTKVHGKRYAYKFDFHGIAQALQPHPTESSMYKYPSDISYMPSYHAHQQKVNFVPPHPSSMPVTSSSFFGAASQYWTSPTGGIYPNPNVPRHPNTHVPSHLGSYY
# How it was run: (§1)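 Binding signal is defined as a hexamer's read frequency for one factor over its frequency for the tag-only sample. To obtain reads, GST-fused human transcription factors were expressed in yeast, captured on glutathione beads, barcoded with DNA and pooled with that sample. Pools met 200 nmole of a 16-mer random double-stranded DNA library in Tris/NaCl/DTT/glycerol buffer for 30 min at room temperature before washing, 0.1% formaldehyde crosslinking, proximity ligation (BsaI/T4 ligase, 1 h, 37 °C), PCR and Illumina NextSeq500 sequencing.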
# [2] = biological target: T2, ELK1 (Homo sapiens, UniProt P19419 1-428)
# T2 sequence: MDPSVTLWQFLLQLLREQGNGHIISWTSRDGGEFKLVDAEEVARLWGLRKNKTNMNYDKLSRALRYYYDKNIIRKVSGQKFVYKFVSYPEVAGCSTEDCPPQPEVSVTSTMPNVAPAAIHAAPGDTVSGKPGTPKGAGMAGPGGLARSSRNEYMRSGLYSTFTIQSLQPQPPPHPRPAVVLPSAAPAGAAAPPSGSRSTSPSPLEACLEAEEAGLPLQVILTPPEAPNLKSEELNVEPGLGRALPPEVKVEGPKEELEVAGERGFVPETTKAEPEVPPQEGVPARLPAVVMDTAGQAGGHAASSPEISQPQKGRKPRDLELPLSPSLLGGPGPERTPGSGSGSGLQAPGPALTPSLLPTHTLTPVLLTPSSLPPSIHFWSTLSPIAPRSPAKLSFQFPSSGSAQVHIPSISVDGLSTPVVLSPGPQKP
# How it was run: as §1
# [3] = biological target: T3, GABPA (Homo sapiens, UniProt Q06546 1-454)
# T3 sequence: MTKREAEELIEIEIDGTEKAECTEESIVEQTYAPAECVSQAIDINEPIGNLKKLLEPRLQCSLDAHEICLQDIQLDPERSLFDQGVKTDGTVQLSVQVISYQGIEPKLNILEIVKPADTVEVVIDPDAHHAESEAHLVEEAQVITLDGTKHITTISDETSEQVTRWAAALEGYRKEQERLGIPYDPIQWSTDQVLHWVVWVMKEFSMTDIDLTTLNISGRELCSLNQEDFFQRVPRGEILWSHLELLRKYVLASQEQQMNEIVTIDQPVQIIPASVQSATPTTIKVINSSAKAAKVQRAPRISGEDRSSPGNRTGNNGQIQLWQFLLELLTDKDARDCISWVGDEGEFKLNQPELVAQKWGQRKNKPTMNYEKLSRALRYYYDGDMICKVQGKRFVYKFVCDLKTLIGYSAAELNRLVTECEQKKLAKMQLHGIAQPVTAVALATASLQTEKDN
# How it was run: as §1
# [4] = biological target: T4, ERG (Homo sapiens, UniProt P11308 1-479)
# T4 sequence: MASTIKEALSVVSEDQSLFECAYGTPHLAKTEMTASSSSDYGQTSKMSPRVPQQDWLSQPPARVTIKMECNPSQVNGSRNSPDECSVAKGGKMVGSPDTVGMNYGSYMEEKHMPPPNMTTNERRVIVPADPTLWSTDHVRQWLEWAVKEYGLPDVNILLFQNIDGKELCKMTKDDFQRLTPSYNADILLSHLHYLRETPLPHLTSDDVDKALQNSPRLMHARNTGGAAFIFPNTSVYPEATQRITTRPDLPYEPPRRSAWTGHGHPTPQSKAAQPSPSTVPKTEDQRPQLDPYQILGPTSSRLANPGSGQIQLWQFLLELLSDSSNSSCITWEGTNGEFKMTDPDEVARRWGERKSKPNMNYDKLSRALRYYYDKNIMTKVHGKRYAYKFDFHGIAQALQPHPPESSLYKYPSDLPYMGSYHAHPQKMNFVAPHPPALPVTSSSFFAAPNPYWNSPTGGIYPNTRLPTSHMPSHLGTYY
# How it was run: as §1
# [5] = biological target: ELF1 (Homo sapiens, UniProt P32519 1-619)
# How it was run: as §1
# [6] = biological target: T5, EHF (Homo sapiens, UniProt Q9NZC4 1-300)
# T5 sequence: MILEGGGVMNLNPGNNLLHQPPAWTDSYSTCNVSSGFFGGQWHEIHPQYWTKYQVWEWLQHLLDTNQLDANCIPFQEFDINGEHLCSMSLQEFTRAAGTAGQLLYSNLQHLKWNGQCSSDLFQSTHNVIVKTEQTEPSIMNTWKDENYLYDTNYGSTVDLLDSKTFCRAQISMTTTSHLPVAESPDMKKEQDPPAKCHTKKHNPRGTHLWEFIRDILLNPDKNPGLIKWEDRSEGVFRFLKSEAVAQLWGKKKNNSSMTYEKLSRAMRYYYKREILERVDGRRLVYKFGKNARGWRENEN
# How it was run: as §1
# [7] = biological target: SPI1 (Homo sapiens, UniProt P17947 1-270)
# How it was run: as §1
# [8] = biological target: SPIB (Homo sapiens, UniProt Q01892 1-262)
# How it was run: as §1
# [9] = biological target: T6, ELK3 (Homo sapiens, UniProt P41970 1-407)
# T6 sequence: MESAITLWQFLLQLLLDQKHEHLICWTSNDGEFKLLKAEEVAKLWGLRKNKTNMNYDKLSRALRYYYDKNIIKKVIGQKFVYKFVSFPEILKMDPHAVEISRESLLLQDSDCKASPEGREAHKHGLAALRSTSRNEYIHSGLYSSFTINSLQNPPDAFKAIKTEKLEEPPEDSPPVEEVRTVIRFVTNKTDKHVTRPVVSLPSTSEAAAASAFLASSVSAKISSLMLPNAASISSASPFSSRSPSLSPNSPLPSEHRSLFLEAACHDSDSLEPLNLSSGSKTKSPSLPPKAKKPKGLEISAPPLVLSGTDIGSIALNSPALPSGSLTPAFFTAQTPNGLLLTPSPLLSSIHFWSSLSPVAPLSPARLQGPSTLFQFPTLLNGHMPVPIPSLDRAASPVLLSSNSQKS
# How it was run: as §1
# SPIB, sequence (Q01892 whole entry): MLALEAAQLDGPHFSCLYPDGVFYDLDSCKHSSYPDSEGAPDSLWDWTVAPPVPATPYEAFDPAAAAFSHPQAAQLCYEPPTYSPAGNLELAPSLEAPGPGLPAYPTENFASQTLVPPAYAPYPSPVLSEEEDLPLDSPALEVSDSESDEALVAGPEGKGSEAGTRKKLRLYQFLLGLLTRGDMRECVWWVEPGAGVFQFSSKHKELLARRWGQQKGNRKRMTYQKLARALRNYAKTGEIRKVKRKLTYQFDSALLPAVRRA
# ELF1, sequence (P32519 whole entry): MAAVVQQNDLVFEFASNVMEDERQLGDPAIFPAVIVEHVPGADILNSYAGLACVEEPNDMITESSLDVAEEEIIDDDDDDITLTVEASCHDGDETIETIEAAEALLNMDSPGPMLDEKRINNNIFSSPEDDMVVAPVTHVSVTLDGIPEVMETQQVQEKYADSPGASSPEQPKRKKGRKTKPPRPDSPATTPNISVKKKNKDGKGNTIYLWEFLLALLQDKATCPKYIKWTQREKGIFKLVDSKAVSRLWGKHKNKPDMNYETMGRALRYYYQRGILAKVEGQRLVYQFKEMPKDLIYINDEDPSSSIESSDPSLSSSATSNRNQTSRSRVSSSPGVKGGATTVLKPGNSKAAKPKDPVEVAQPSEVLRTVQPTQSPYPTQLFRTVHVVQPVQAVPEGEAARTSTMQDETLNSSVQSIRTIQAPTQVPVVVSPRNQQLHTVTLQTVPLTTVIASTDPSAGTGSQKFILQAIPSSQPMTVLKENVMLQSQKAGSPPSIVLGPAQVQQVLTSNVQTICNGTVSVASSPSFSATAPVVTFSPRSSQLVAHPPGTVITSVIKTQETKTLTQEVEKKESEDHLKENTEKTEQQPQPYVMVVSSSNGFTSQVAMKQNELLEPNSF
Sequence,binding signal [1],binding signal [2],binding signal [3],binding signal [4],binding signal [5],binding signal [6],binding signal [7],binding signal [8],binding signal [9]
TGGGTT,"1.17 fold enrichment (6-mer frequency, TF over GST control)","1.11 fold enrichment (6-mer frequency, TF over GST control)","1.18 fold enrichment (6-mer frequency, TF over GST control)","1.1 fold enrichment (6-mer frequency, TF over GST control)","1.1 fold enrichment (6-mer frequency, TF over GST control)","1.18 fold enrichment (6-mer frequency, TF over GST control)","1.01 fold enrichment (6-mer frequency, TF over GST control)","1.02 fold enrichment (6-mer frequency, TF over GST control)","1.01 fold enrichment (6-mer frequency, TF over GST control)"
GCAACT,"1.22 fold enrichment (6-mer frequency, TF over GST control)","1.19 fold enrichment (6-mer frequency, TF over GST control)","1.19 fold enrichment (6-mer frequency, TF over GST control)","1.33 fold enrichment (6-mer frequency, TF over GST control)","1.29 fold enrichment (6-mer frequency, TF over GST control)","1.2 fold enrichment (6-mer frequency, TF over GST control)","1.23 fold enrichment (6-mer frequency, TF over GST control)","1.22 fold enrichment (6-mer frequency, TF over GST control)","1.14 fold enrichment (6-mer frequency, TF over GST control)"
CCGCAA,"1.27 fold enrichment (6-mer frequency, TF over GST control)","1.3 fold enrichment (6-mer frequency, TF over GST control)","1.36 fold enrichment (6-mer frequency, TF over GST control)","1.28 fold enrichment (6-mer frequency, TF over GST control)","1.31 fold enrichment (6-mer frequency, TF over GST control)","1.34 fold enrichment (6-mer frequency, TF over GST control)","1.45 fold enrichment (6-mer frequency, TF over GST control)","1.28 fold enrichment (6-mer frequency, TF over GST control)","1.34 fold enrichment (6-mer frequency, TF over GST control)"
TTGACC,"1.4 fold enrichment (6-mer frequency, TF over GST control)","1.44 fold enrichment (6-mer frequency, TF over GST control)","1.56 fold enrichment (6-mer frequency, TF over GST control)","1.49 fold enrichment (6-mer frequency, TF over GST control)","1.43 fold enrichment (6-mer frequency, TF over GST control)","1.46 fold enrichment (6-mer frequency, TF over GST control)","1.34 fold enrichment (6-mer frequency, TF over GST control)","1.46 fold enrichment (6-mer frequency, TF over GST control)","1.54 fold enrichment (6-mer frequency, TF over GST control)"
TCCGCG,"1.25 fold enrichment (6-mer frequency, TF over GST control)","1.27 fold enrichment (6-mer frequency, TF over GST control)","1.03 fold enrichment (6-mer frequency, TF over GST control)","1.41 fold enrichment (6-mer frequency, TF over GST control)","1.2 fold enrichment (6-mer frequency, TF over GST control)","1.23 fold enrichment (6-mer frequency, TF over GST control)","1.3 fold enrichment (6-mer frequency, TF over GST control)","1.36 fold enrichment (6-mer frequency, TF over GST control)","1.14 fold enrichment (6-mer frequency, TF over GST control)"
TGCCCC,"1.13 fold enrichment (6-mer frequency, TF over GST control)","1.2 fold enrichment (6-mer frequency, TF over GST control)","1.27 fold enrichment (6-mer frequency, TF over GST control)","1.28 fold enrichment (6-mer frequency, TF over GST control)","1.27 fold enrichment (6-mer frequency, TF over GST control)","1.32 fold enrichment (6-mer frequency, TF over GST control)","1.31 fold enrichment (6-mer frequency, TF over GST control)","1.13 fold enrichment (6-mer frequency, TF over GST control)","1.18 fold enrichment (6-mer frequency, TF over GST control)"
CGAATT,"1.13 fold enrichment (6-mer frequency, TF over GST control)","1.1 fold enrichment (6-mer frequency, TF over GST control)","1.27 fold enrichment (6-mer frequency, TF over GST control)","1.23 fold enrichment (6-mer frequency, TF over GST control)","1.2 fold enrichment (6-mer frequency, TF over GST control)","1.19 fold enrichment (6-mer frequency, TF over GST control)","1.22 fold enrichment (6-mer frequency, TF over GST control)","1.23 fold enrichment (6-mer frequency, TF over GST control)","1.23 fold enrichment (6-mer frequency, TF over GST control)"
AATATA,"1.28 fold enrichment (6-mer frequency, TF over GST control)","1.38 fold enrichment (6-mer frequency, TF over GST control)","1.35 fold enrichment (6-mer frequency, TF over GST control)","1.33 fold enrichment (6-mer frequency, TF over GST control)","1.37 fold enrichment (6-mer frequency, TF over GST control)","1.42 fold enrichment (6-mer frequency, TF over GST control)","1.37 fold enrichment (6-mer frequency, TF over GST control)","1.28 fold enrichment (6-mer frequency, TF over GST control)","1.43 fold enrichment (6-mer frequency, TF over GST control)"

# From article PMC7862700, “An all-to-all approach to the identification of sequence-specific readers for epigenetic DNA modifications on cytosine”
